The values that follow come from article PMC10726135, “HNF4α isoforms regulate the circadian balance between carbohydrate and lipid metabolism in the liver”.

Over roughly 18,000 sequences, “log2 normalized intensity” has its median near 0.39; the highest 2% begin near 6.6. The full list was thinned out, with the highest values kept by preference.

This assay concerns the target T1, HNF4alpha2 (COS-7 nuclear extract) (Homo sapiens, UniProt P41235 1-474).
T1 sequence: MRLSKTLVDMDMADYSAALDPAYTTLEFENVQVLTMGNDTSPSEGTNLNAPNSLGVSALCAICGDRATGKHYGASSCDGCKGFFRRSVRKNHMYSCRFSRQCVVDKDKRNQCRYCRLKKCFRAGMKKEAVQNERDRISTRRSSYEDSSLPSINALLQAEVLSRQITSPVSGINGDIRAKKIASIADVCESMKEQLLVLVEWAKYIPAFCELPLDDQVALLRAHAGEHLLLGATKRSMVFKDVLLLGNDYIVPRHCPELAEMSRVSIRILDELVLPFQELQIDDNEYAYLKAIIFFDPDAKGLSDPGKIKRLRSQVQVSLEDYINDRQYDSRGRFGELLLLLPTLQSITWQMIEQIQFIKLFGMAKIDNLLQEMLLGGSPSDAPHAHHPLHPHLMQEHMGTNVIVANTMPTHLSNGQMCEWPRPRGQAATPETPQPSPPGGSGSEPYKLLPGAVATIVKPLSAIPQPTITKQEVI
The assay can be described thus: protein-binding microarray; COS-7 nuclear extract on double-stranded Agilent 4x180k PBM; binding buffer, salt, pH and temperature not given in the material; high values mean tight binding. The note with it: chain copies: 2; label: 3' end of strand 1 on the slide; dsDNA, one strand shown. The gist of the method:
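The binding signal is Agilent software's gProcessedSignal after background correction and normalization. Arrays were a custom Agilent SurePrint G3 4x180k design of double-stranded ~60-nt oligonucleotides with ~44,000 test sequences in quadruplicate, probed with nuclear extracts of COS-7 cells transiently expressing a human HNF4α isoform. Scans were made at 2-µm resolution on an Agilent G2565CA scanner.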
Regarding “GGGGTCTGGTTTCTAGGTAGATAAGGGAGTGCCTAGGGAGATTAGAGTATCGGTCGA”, the binding signal was determined as 1.29 log2 normalized intensity.
As for “TTACATGCCTTATCTGGTTCAAAGGTCATTGCCTAGGGAGATTAGAGTATCGGTCGA”, the figure is 7.65 log2 normalized intensity; as for “GAGACAGCTCCACAGCTGGACTTTGGCTGCGCCTAGGGAGATTAGAGTATCGGTCGA”, 5.41 log2 normalized intensity.
As for “AAGAAGGTTTACTCAAGCAAAAAGTTTGGAGCCTAGGGAGATTAGAGTATCGGTCGA”, the binding signal was found to be 0.467 log2 normalized intensity.
For “GTCCAAAGGTCAGCAAGCCTGGAGTTCTGAGCCTAGGGAGATTAGAGTATCGGTCGA”, the binding signal was 4.22 log2 normalized intensity.
As for “TCGGAATGTCTGGGCAAAGGGGAGGTTATCGCCTAGGGAGATTAGAGTATCGGTCGA”, the figure is 0.29 log2 normalized intensity; as for “TTGCCATGACCTTTGAAGCCCAGAACACTCGCCTAGGGAGATTAGAGTATCGGTCGA”, 3.59 log2 normalized intensity; as for “TTGATATTTATCAAGATGAACTTTGACCCAGCCTAGGGAGATTAGAGTATCGGTCGA”, 10.8 log2 normalized intensity.
As for “GATAAAGCAGGTTGTACCTTGACCCAAGAAGCCTAGGGAGATTAGAGTATCGGTCGA”, the figure is 4.88 log2 normalized intensity; as for “TATCCCTGGAGCCTTAGAAGATGACCTTTTGCCTAGGGAGATTAGAGTATCGGTCGA”, 5.59 log2 normalized intensity.
As for “TGCTAGAGTACTTGGACTTTAACCTTTAGAGCCTAGGGAGATTAGAGTATCGGTCGA”, the figure is 9.24 log2 normalized intensity.
Take “CCTTTGCACCAGAGATAATATGCTTACTTAGCCTAGGGAGATTAGAGTATCGGTCGA”: the binding signal came out at 0.0286 log2 normalized intensity.
In the case of “TCTGAAGATAAATGCCTTAGCTGTGACCATGCCTAGGGAGATTAGAGTATCGGTCGA”, the binding signal stood at 0.619 log2 normalized intensity.
Regarding “TCCTCCAAAACCCAGTTCATAGGTCAATTCGCCTAGGGAGATTAGAGTATCGGTCGA”, the binding signal amounted to 4.02 log2 normalized intensity.
As for “ACCTTTGTCCTCATTGAGCCCTCCCCTTGTGCCTAGGGAGATTAGAGTATCGGTCGA”, the figure is 4.33 log2 normalized intensity.
Consider “AGGCCCCAGCCACGCCCTCTAACCCAGGTTGCCTAGGGAGATTAGAGTATCGGTCGA”, for which the binding signal came to 3.08 log2 normalized intensity.
As for “TCTGTATGTCTAAGGTTTCTCAGCCCCATCGCCTAGGGAGATTAGAGTATCGGTCGA”, the figure is 4.27 log2 normalized intensity.
As for “CTGCTTTTGGAATTTGACCTCATTTGCTCCGCCTAGGGAGATTAGAGTATCGGTCGA”, the figure is 5.7 log2 normalized intensity; as for “AGTGAACTCAAAGAAAAGTTATGTTGGGCAGCCTAGGGAGATTAGAGTATCGGTCGA”, 1.17 log2 normalized intensity; as for “CGACCTCCCCGTCACCCTCCCCGCCACCCCGCCTAGGGAGATTAGAGTATCGGTCGA”, 6.67 log2 normalized intensity.
As for “AGTCTGATTCTAGGGCCCATGCCCTTAGCCGCCTAGGGAGATTAGAGTATCGGTCGA”, the figure is 0.883 log2 normalized intensity; as for “CCTTGACCCTTCCTCCCATTTGCTGCTCTAGCCTAGGGAGATTAGAGTATCGGTCGA”, 2.08 log2 normalized intensity.
As to “TTCCTCCCACTCTGACATCCCCCTTTCTCTGCCTAGGGAGATTAGAGTATCGGTCGA”, the binding signal came to 3.26 log2 normalized intensity.
For “GGTGAGATAAGAAGACTCCAGGGGACTGCCGCCTAGGGAGATTAGAGTATCGGTCGA”, the binding signal stood at -0.872 log2 normalized intensity.
As for “CATTCTACCCCTGTGGTTGACCTTTAGTCTGCCTAGGGAGATTAGAGTATCGGTCGA”, the figure is 7.73 log2 normalized intensity; as for “GAGCACTCATTCCTATTCGGTGCTGACCTTGCCTAGGGAGATTAGAGTATCGGTCGA”, 3.47 log2 normalized intensity; as for “GCTTTTGGAAGGACTTCGAATGGTATGCTAGCCTAGGGAGATTAGAGTATCGGTCGA”, 0.461 log2 normalized intensity.
As for “CATCATCTTGTAATCTGCTTCCAGTTCCATGCCTAGGGAGATTAGAGTATCGGTCGA”, the figure is 0.0747 log2 normalized intensity.
As for “CCATTTTGGACTTTGACCTCCAAAATTATAGCCTAGGGAGATTAGAGTATCGGTCGA”, the figure is 10.4 log2 normalized intensity; as for “ACCTTTGACCCTTCTCTGGGAGAAAGGGAGGCCTAGGGAGATTAGAGTATCGGTCGA”, 2.99 log2 normalized intensity.
Turning to “GGGCCCAGGGTTCTCTGTGACCTTTGGAAGGCCTAGGGAGATTAGAGTATCGGTCGA”, the binding signal came out at 8.2 log2 normalized intensity.
As for “TGCCTCTTTTCTGCTTTTGGAATTTGACCTGCCTAGGGAGATTAGAGTATCGGTCGA”, the figure is 7.84 log2 normalized intensity.
Consider “TATACAAGAAAGAAAGAATGTTTGCTTCTGGCCTAGGGAGATTAGAGTATCGGTCGA”, for which the binding signal came out at -0.716 log2 normalized intensity.
For the sequence “GGACTGTGACCCCACCTCTCAGACAGAGCTGCCTAGGGAGATTAGAGTATCGGTCGA”, the binding signal was 2.75 log2 normalized intensity.
“TCAGTCTGGTTGAGGCAAGCAAAAGCCAAGGCCTAGGGAGATTAGAGTATCGGTCGA”: the binding signal was -0.985 log2 normalized intensity.
As for “TACAGAATTCTCATGGAGGACTTTGGCCTTGCCTAGGGAGATTAGAGTATCGGTCGA”, the figure is 7.11 log2 normalized intensity.
As for “GAGAAGTTGCTCTTTACACCATTGCAAGGAGCCTAGGGAGATTAGAGTATCGGTCGA”, the figure is -0.941 log2 normalized intensity; as for “CTGTGCTGCCCTTTGCCCTTTGGGAAGGGGGCCTAGGGAGATTAGAGTATCGGTCGA”, 5.8 log2 normalized intensity.
As for “GATCCTCCCACTTCAGCCTCCCGAGTAGTTGCCTAGGGAGATTAGAGTATCGGTCGA”, the figure is 2.81 log2 normalized intensity; as for “GTGCTATCTCAGCTCACTGTAACCTTTGCCGCCTAGGGAGATTAGAGTATCGGTCGA”, 3.93 log2 normalized intensity; as for “CAAATAAAGTTTGAGGAGAGTCAAAGGTTAGCCTAGGGAGATTAGAGTATCGGTCGA”, 3.24 log2 normalized intensity.
“AGGCCCTCGGCATCATGCCCTTTGGCCCCCGCCTAGGGAGATTAGAGTATCGGTCGA”: the binding signal is 7.28 log2 normalized intensity.
Consider “AGCAATACATTGAACTTTGAACACCTCTTCGCCTAGGGAGATTAGAGTATCGGTCGA”, for which the binding signal amounted to 5.41 log2 normalized intensity.
